# A selection: hits, their analogues and other compounds. The true share with any hit is near 2.9%.
# Integrin act MD: activates integrin-mediated alleviation for muscular dystrophy. actives 0.064% (n = 350,000). Potency, µM (titrated, usually from 38.3 µM), inactives show at the top dose activation, usual class: activators. alpha7betagal myoblasts, beta-gal FDG fluorescence, 48 h. AID 624291;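 note: potency is the fitted concentration of half-maximal effect; 100% = response of the positive control SU9516; nearly all actives have a fitted effect of over 60% in size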
#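 Alpha7betagal+/- myoblasts (passage 13) were plated 16-24 hr, then exposed to compounds (1:260 dilution of DMSO stock) for 48 hours at 37C. After MPER lysis, β-galactosidase reporter activity was read as FDG fluorescence (ex 480/em 540) after 30 minutes.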
# DRD3 agonist: D3 dopamine receptor (human) agonism; D3R DiscoveRx beta-arrestin cells, luminescence, 90 min; max activation, %; actives 0.58% (n = 410,000); in the data active = max activation above about 30%; note: 0% is about no effect
#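 Cells at 1500/well, incubated overnight, then treated with pinned compounds (dopamine as control) for 90 min at 37 degrees C. DiscoveRx reagent added for 30 - 60 minutes at room temperature; luminescence read.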
# IDH1 R132H inh: inhibitors of human mutant IDH1 R132H | Potency, µM (doses to about 76.6 µM), for the others: top-dose activity change, negative = inhibition, hits mostly inhibitors | IDH1-R132H enzyme, NADPH consumption, diaphorase/resazurin fluorescence | actives 0.093% (n = 390,000) | AID 602179 | O75874; note: potency is the fitted concentration of half-maximal effect; % is set by controls: 0 for no effect and ±100 for the full control effect; nearly all actives have a fitted effect of over 65% in size
#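 IDH1-R132H (0.5 ug/mL dispensed) in pH 7.5 Tris buffer was preincubated 30 min with compound, then given a substrate mix of 0.016 mM NADPH and 2 mM alpha-KG for 80 min at room temperature; remaining NADPH was read by diaphorase/resazurin fluorescence.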
# D3 antag: blocks the human D3 dopamine receptor | P35462 | D3R cells, DiscoveRx beta-arrestin luminescence, antagonist mode; stronger effect = lower value | max response, negative = inhibition, % | actives 2.5% (n = 360,000); in the data active = max response below about -50%; inconclusive = no clear call, values can overlap the other calls; note: % is set by controls: 0 for no effect and ±100 for the full control effect
#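 Cells plated overnight at 1500 cells/well, then exposed to library compounds with dopamine controls for 90 minutes at 37 degrees C. DiscoveRx reagent added for 30–60 minutes at room temperature; luminescence read, quantitative HTS format.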
# B2AR arrestin: recruits beta-arrestin to the human beta2-adrenergic receptor; Potency, µM (top dose mostly 46.1 µM), for the others: at the top dose activation, hits mostly activators; beta-arrestin recruitment to beta2AR, cell-based reporter; actives 0.02% (n = 330,000); P07550;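 note: potency is the fitted concentration of half-maximal effect; 0% = DMSO controls and full agonism = EC100 isoproterenol or metaproterenol; nearly all actives have a fitted effect of over 65% in size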
# Target sequence (P07550 whole entry, looked up): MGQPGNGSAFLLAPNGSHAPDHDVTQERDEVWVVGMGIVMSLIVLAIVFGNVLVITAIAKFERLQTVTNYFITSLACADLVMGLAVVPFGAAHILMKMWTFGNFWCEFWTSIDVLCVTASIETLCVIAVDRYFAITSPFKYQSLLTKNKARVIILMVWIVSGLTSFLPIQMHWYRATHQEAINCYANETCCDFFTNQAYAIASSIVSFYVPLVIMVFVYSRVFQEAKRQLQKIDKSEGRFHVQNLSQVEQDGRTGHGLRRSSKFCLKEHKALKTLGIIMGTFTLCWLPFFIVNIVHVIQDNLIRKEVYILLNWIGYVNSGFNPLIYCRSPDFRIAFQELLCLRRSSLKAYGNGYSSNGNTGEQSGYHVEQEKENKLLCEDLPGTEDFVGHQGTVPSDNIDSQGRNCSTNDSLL
# * = called active by the depositor; u = inconclusive; x = no result given; [ ] = remark or other dose. Unless noted, calls come from the whole dose curve; as a rule, active = well fitted curve in the direction sought with a large enough effect; inconclusive = small, poorly fitted or top-dose-only effect, or another doubt; inactive = no such curve, though single readings can be large; an effect the other way counts as inactive or inconclusive.
SMILES,Integrin act MD,DRD3 agonist,IDH1 R132H inh,D3 antag,B2AR arrestin
N#C/C(=C\c1cc(Br)c(O)c(Br)c1)c1nc2ccccc2c(=O)[nH]1,x,-11,10%,x,x
COc1ccc(C(CNC(=O)COc2cc(C)c(Cl)c(C)c2)N2CCCCC2)cc1 (configuration not stated),7%,-24,3%,-92*,0%
COc1ccc(C(=O)C2CCN(CC(=O)NCc3ccccc3)CC2)cc1,u,-28,0%,-52*,-1%
COc1ccc(/C=C\c2onc(C)c2S(=O)(=O)N2CCC(C(=O)Nc3cccc(Cl)c3)CC2)cc1,x,62*,-30%,x,x
Cc1ccc2[nH]c3c(c2c1)CCN(C)C3,u,-20,1%,-60*,0%
CC1=C(C(=O)N2CCOCC2)CC(CC(=O)NCCc2ccccn2)C(=O)N1CCC1=CCCCC1 (configuration not stated),x,-7,x,-17,x
CCOC(=O)Cc1csc(NC(=O)c2csc3c2CCCC3)n1,23%,2,6%,-63*,0%
Cc1cccc(N2CCN(C(=O)C3CCN(C(=O)c4cc5sccc5n4C)CC3)CC2C)c1 (configuration not stated),x,11,-13%,x,x
COc1ccc2cc(C(=O)C3CCCN(Cc4cnc(N5CCOCC5)s4)C3)ccc2c1 (configuration not stated),-28%,-16,1%,3,0%
O=C(NCCC1=CCCCC1)C(=O)NCC(c1ccco1)N1CCN(c2ccc(F)cc2)CC1 (configuration not stated),13%,-6,0%,-66*,-1%
Clc1ccc(CSc2nnc(CNc3cccc(Cl)c3)o2)cc1,23%,-21,1%,-57*,0%
COc1ccc(NC(=O)Nc2cccc3c2O[C@H](CN(C)C(=O)Nc2ccc(OC)cc2)[C@@H](C)CN([C@H](C)CO)C3=O)cc1,8%,33*,7%,65,0%
COc1ccc(OC)c(S(=O)(=O)NCc2ccc3c(c2)CCN3C(=O)c2cccc(C)c2)c1,x,3,-8%,x,x
O=C1Nc2ccc([N+](=O)[O-])cc2OC1CCN1CCN(c2ccccc2)CC1 (configuration not stated),-24%,-24,1%,-51*,-1%
O=C(CCN1CCN(c2ccccc2F)CC1)Nc1ccccc1F,4%,32*,0%,-25,0%
OC(COc1ccc2c(c1)OCO2)CN1CCCCC1 (configuration not stated),4%,-13,0%,-7,0%
CC(=O)N/C(=C\c1ccccc1)C(=O)OC(C)C(=O)c1ccccc1 (configuration not stated),-22%,12,1%,-1,1%
Cc1cc(/C=N/NC(=O)c2ccc(O)cc2)c(C)n1C1CC1,13%,-3,0%,-54*,0%
CCOc1ccccc1N1CCN(CC(O)COCc2cccs2)CC1 (configuration not stated),-31%,-25,0%,-85*,0%
COc1ccc(C(CNC(=O)COc2ccc(Cl)c(C)c2)N2CCOCC2)cc1 (configuration not stated),x,-36,-9%,x,x
COc1ccc(-c2nc(CNS(=O)(=O)c3cccc(F)c3)cs2)cc1,x,-8,x,x,x
O=c1oc2cc([N+](=O)[O-])ccc2nc1/C=C(\O)c1cccc(Br)c1,5%,15,2%,-56*,-1%
Oc1ccc2ccccc2c1-c1sc(Nc2ccccc2)n[n+]1-c1ccc(F)cc1,25%,1,2%,-7,-1%
COc1ccc(CNC(=O)Cc2ccc(NC(=O)N3CCSc4ncccc43)cc2)cc1,x,11,-10%,x,x
CCN(CC)C(=O)C1=C(C)N(CCCN2CCCC2=O)C(=O)C(CC(=O)NCc2cccs2)C1 (configuration not stated),-2%,-3,2%,18,x
SMILES,Integrin act MD,DRD3 agonist,IDH1 R132H inh,D3 antag,B2AR arrestin
COC(=O)C1CCN(Cc2cn(-c3ccccc3)nc2-c2ccc3c(c2)OCO3)CC1,-12%,-2,0%,-69*,-1%
COc1ccc(NC(=O)c2c(NC(=O)COc3ccc(Cl)cc3)sc3c2CCCCC3)cc1,x,2,0%,x,x
COc1ccc(-c2noc(CN(C(C)C)S(=O)(=O)c3ccc(Br)cc3)n2)cc1,x,-2,x,x,x
O=C(CCS(=O)(=O)c1ccc(Cl)cc1)N1CCN(c2ccc(F)cc2)CC1,-7%,23,-10%,5,1%
O=C1c2ccccc2C(=O)N1CC(O)COc1cccc2ccccc12 (configuration not stated),x,-3,x,-24,x
CCOC(=O)C1(CCOc2ccccc2)CCN(Cc2ccc(NC(C)=O)cc2)CC1,-31%,-23,6%,-18,-1%
CCOC(=O)c1c(SCCN2CCCC2)n(-c2ccccc2)c(=S)n(-c2ccccc2)c1=O,-11%,-17,4%,-119*,x
Cc1cccc(NC(=S)NNC(=O)c2nn(C)cc2Cl)c1,25%,-4,-3%,-99*,-1%
CNCCCCOc1ccc(C(C)(C)C)cc1Cl,-70%,-17,-11%,-50*,0%
CCCC[n+]1ccn(C2=C([O-])c3ccccc3C(=O)/C2=N\S(=O)(=O)c2ccc(Br)cc2)c1,-27%,8,13%,-18,3%
CC1Nc2ncnc(N3CCN(c4ccccn4)CC3)c2N(Cc2ccccc2)C1=O (configuration not stated),-19%,-45,-12%,-106*,-1%
CCOCCCNC(=S)NNC(=O)CCn1nc(C)c(Br)c1C,10%[7.66 µM],-35,14%,-97*,0%
Cc1ccc(OCCCN(C)C)c(Br)c1,-27%,-20,3%,4,0%
COc1ccccc1N1CCN(C(CNC(=O)C2CCCCC2)c2cccnc2)CC1 (configuration not stated),2%,-14,-4%,-71*,0%
COc1cc(-c2nnc(-c3ccc(S(=O)(=O)c4ccccc4)cc3)o2)cc(OC)c1OC,4%,2,-1%,0,0%
COc1cc(C(O)C(=O)O)ccc1O (configuration not stated),x,10,0%,8,0%
Cc1cc(C)cc(NC(=O)NCCn2nnc3cc(S(=O)(=O)N(C)C)ccc32)c1,x,-9,2%,x,x
Cc1nc2sccn2c(=O)c1S(=O)(=O)N1CCN(c2ccc(F)cc2)CC1,21%,-7,-5%,-12,0%
CCOC(=O)C1CCCN(C(=O)c2cc3c(C)nc4ccccc4c3o2)C1 (configuration not stated),-11%,38*,10%,39,0%
COc1ccc(C(c2nnnn2-c2ccc(OC)cc2)N2CCN(C/C=C/c3ccccc3)CC2)cc1 (configuration not stated),x,-14,x,-89*,x
CCC(CC)C(=O)N(C)c1c(C)nc2c(OCc3cc(Cl)cc(Cl)c3)cccn12,x,-9,x,u,x
CC(C)C[C@H]1CNC(=S)N1CC1CCN(CCCC2CCCC2)CC1,-24%,-44,7%,-63*,x
Cc1ccc(-n2nc(C)c(C(=O)NCCCN3CCN(c4ccccc4F)CC3)c2-n2cccc2)cc1,x,-4,9%,x,x

# High-throughput results as filed in PubChem BioAssay.
